Most compounds without a hit are left out; they make up all but 9.9% or so of the library.
HPGD block – qHTS Assay for Inhibitors of HPGD (15-Hydroxyprostaglandin Dehydrogenase); 15-hydroxyprostaglandin dehydrogenase [NAD(+)] (Homo sapiens), P15428; purified HPGD, NADH fluorescence kinetic, PGE2 substrate; Potency, µM, inactives show at the top dose activity change, negative = inhibition, most hits filed as inhibitors; 150,000 compounds, 4.3% hits; AID 894, 2007
Target sequence (P15428 whole entry, looked up): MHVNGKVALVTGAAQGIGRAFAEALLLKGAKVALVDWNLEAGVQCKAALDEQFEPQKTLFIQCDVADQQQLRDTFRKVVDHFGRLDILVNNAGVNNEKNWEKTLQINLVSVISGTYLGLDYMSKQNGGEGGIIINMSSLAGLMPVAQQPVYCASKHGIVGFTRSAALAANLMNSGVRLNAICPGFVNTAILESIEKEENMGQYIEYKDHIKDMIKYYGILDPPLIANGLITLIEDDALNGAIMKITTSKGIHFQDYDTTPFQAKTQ
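20 nM HPGD preincubated 15 min at room temperature with compound in 50 mM Tris-HCl pH 8, 0.01% Tween 20. Started with 1 mM NAD+ and 30 uM prostaglandin E2; NADH fluorescence (360/450 nm) read 5 times over 30-s intervals, last minus first.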
Tau ThT inhib – qHTS for Inhibitors of Tau Fibril Formation, Thioflavin T Binding. Microtubule-associated protein tau (Homo sapiens), P10636. recombinant tau K18 P301L, heparin-induced fibrillization, ThT fluorescence. Potency, µM (highest dose often 57.4 µM), for the others: at the highest dose activity, negative = inhibition, actives largely listed as inhibitors. 270,000 compounds, 2.1% hits. AID 1460, 2008; active means well fitted curve in the direction sought with a large enough effect; inconclusive means small, poorly fitted or top-dose-only effect, or another doubt; inactive means no such curve, though single readings can be large; an effect the other way counts as inactive or inconclusive; further: nearly all actives have a fitted effect of over 55% in size
Target sequence (P10636 561-689 P618L limits assumed): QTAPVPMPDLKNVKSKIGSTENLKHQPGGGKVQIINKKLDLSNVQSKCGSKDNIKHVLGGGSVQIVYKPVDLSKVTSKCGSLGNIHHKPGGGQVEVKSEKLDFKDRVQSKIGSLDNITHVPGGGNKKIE
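Recombinant human tau K18 fragment […] carrying P301L, 15 uM unlabeled plus 0.24 uM Alexa 594-labeled, was fibrillized with 20 uM heparin in 100 mM sodium acetate pH 7 for 6 hr at 37 C; 30 uM ThT fluorescence read after 1 hr.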
JMJD2E inh – qHTS Assay for Inhibitors of Human Jumonji Domain Containing 2E (JMJD2E); 230,000 compounds, 1.6% hits; Potency, µM (series often up to 57.1 µM), for inactives: at the top dose activity change, negative = inhibition, hits mostly inhibitors; JMJD2E catalytic domain, FDH-coupled NADH fluorescence (FDH is formaldehyde dehydrogenase);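 further: 0% = wells with enzyme and -100% = buffer wells without enzyme; nearly all actives have a fitted effect of over 50% in size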
ALDH1A1 block – qHTS Assay for Inhibitors of Aldehyde Dehydrogenase 1 (ALDH1A1) | Aldehyde dehydrogenase 1A1 (Homo sapiens), P00352 | Purified ALDH1A1, NADH fluorescence, propionaldehyde substrate | Potency, µM (titrated, usually from 75.3 µM), for inactives: top-dose activity, negative = inhibition, actives largely listed as inhibitors | 220,000 compounds, 7.3% hits | AID 1030, 2008;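 further: plate controls were no enzyme wells and a reference inhibitor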
Tau fibril FP – qHTS for Inhibitors of Tau Fibril Formation, Fluorescence Polarization; Microtubule-associated protein tau (Homo sapiens), P10636; K18 P301L tau heparin fibrillization, Alexa594 FP, 6 h; Potency, µM (series often up to 57.7 µM), for inactives: at the top dose activity, negative = inhibition, hits mostly inhibitors; 280,000 compounds, 0.39% hits; AID 1468, 2008; active means well fitted curve in the direction sought with a large enough effect; inconclusive means small, poorly fitted or top-dose-only effect, or another doubt; inactive means no such curve, though single readings can be large; an effect the other way counts as inactive or inconclusive; further: nearly all actives have a fitted effect of over 55% in size
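K18 P301L tau (15 uM unlabeled/0.24 uM Alexa 594-labeled, final) + compound + heparin 20 uM final; 100 mM NaOAc pH 7; 6 hr 37 C; ThT 30 uM final added, 1 hr RT; FP ex 555/em 632 nm.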
Tau fluor counter – Counterscreen qHTS for Inhibitors of Tau Fibril Formation, Fluorescence Polarization | 280,000 compounds, 0.93% hits | tau K18 P301L Alexa594 fluorescence, heparin fibrillization | Potency, µM (series often up to 57.7 µM), inactives show at the top dose activity change, negative = decrease; active means well fitted curve in the direction sought with a large enough effect; inconclusive means small, poorly fitted or top-dose-only effect, or another doubt; inactive means no such curve, though single readings can be large; an effect the other way counts as inactive or inconclusive; further: nearly all actives have a fitted effect of over 55% in size
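Human tau K18 P301L (15 uM unlabeled, 0.24 uM Alexa 594-labeled) in 100 mM sodium acetate pH 7 with 20 uM heparin, 6 hr at 37 C. ThT 30 uM added, 1 hr ambient; Alexa 594 FP and total fluorescence read at 555/632 nm.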
An asterisk follows results filed as active; ! = a repeat was not active; [ ] = dose if it differs, or a comment. Unless noted, the call rests on the fitted dose curve; in most records, active means well fitted inhibition curve with a large enough effect (not every such curve was filed as active); inconclusive means small, poorly fitted or top-dose-only effect, or another doubt; inactive means no such curve, though single readings can be large or run the other way. Unless noted, on the % scale 0 is the no-effect control and ±100 the full control effect; potency means the concentration at half of the fitted maximal effect.

Results for O=S(=O)(c1ccc(NC(=S)Nc2ccc3c(c2)OCO3)cc1)N1CCOCC1 ?
HPGD block: inconclusive; Tau ThT inhib: inconclusive; JMJD2E inh: -20%; ALDH1A1 block: 22µM*; Tau fibril FP: -3%; Tau fluor counter: -9%

Results for CCOc1cccc2cc(-c3nc(-c4ccccc4C)no3)c(=O)oc12 ?
Tau ThT inhib: -3%; Tau fibril FP: -17%; Tau fluor counter: -23%

What do the screens show for `CC(=O)Nc1ccc(S(=O)(=O)N(C2=NCC(C)S2)c2ccccc2)cc1` (centres undefined)?
HPGD block: -16%; Tau ThT inhib: -3%; JMJD2E inh: 1%; ALDH1A1 block: 13µM*; Tau fibril FP: -6%; Tau fluor counter: -16%

What do the screens show for `Cc1ccc(S(=O)(=O)N2CN(Cc3ccco3)c3nc4ccccc4nc32)cc1C`?
Tau ThT inhib: -14%; JMJD2E inh: 4%; ALDH1A1 block: inconclusive; Tau fibril FP: -11%; Tau fluor counter: -20%

What do the screens show for `COC(=O)C1=C(C)N(Cc2ccccc2)[C@]23O[C@](C(=O)OC)(C(=O)N2C1c1ccccc1)C(C(=O)OC)C3C(=O)OC` (some centres undefined)?
Tau ThT inhib: -4%[11.5 µM]; ALDH1A1 block: -3%[13.5 µM]; Tau fibril FP: -3%[11.6 µM]; Tau fluor counter: -7%[11.6 µM]

What do the screens show for `COCCn1c(=O)c(CCc2ccccc2)nc2cnc(OC)nc21`?
HPGD block: -4%; ALDH1A1 block: inconclusive

How did C/C(=N/NS(=O)(=O)c1ccc(Cl)cc1)c1cccc(NC(=O)c2ccc(Cl)cc2Cl)c1 do in these assays?
HPGD block: -9%; Tau ThT inhib: -13%; JMJD2E inh: -1%; ALDH1A1 block: inconclusive; Tau fibril FP: -4%; Tau fluor counter: inconclusive

How did CSc1ccc(C(=O)C2CCCN(C(=O)c3cc4cc(F)ccc4[nH]3)C2)cc1 (centres undefined) do in these assays?
Tau ThT inhib: -12%; JMJD2E inh: -9%; ALDH1A1 block: -3%; Tau fibril FP: -13%; Tau fluor counter: inconclusive

Results for Cc1ccc(C(=O)OCC(=O)Nc2ccc(N(C)C)cc2)cc1NC(=O)c1ccco1 ?
HPGD block: -17%; Tau ThT inhib: inconclusive; JMJD2E inh: 4%; ALDH1A1 block: 12µM*; Tau fibril FP: inconclusive; Tau fluor counter: -27%

How did O=C(c1ccco1)N1CCC(n2nnc3ccccc32)CC1 do in these assays?
HPGD block: -21%; Tau ThT inhib: 5%; JMJD2E inh: 0%; ALDH1A1 block: 25µM*; Tau fibril FP: 11%; Tau fluor counter: 8%

What do the screens show for `O=C(NCc1ccccc1)c1ccc(-c2ccccc2C(F)(F)F)o1`?
HPGD block: 32µM*!; Tau ThT inhib: inconclusive; JMJD2E inh: -2%; ALDH1A1 block: 25µM*!; Tau fibril FP: 4%[81.3 µM]; Tau fluor counter: -25%[81.3 µM]

How did COC(=O)Nc1ccc2[nH]cc(CCNC(C)=O)c2c1 do in these assays?
HPGD block: -6%; Tau ThT inhib: 5%; JMJD2E inh: -15%; ALDH1A1 block: 6%; Tau fibril FP: -8%; Tau fluor counter: 0%

How did COC(=O)c1c(NC(=O)/C=C/c2ccc(OC)c(OC)c2)sc2c1CCC2 do in these assays?
Tau ThT inhib: -11%; Tau fibril FP: -9%; Tau fluor counter: -14%

Results for CCOC(=O)CC1Sc2ccccc2NC1=O (centres undefined) ?
HPGD block: -13%; Tau ThT inhib: 0%; JMJD2E inh: 0%; ALDH1A1 block: 1%; Tau fibril FP: -1%; Tau fluor counter: -1%

High-throughput results deposited in PubChem BioAssay by National Center for Advancing Translational Sciences (NCATS).
